“And” between values parts separate entries of the source, which are not always exact repeats. Identical values can stand only once. Inconclusive results are not listed. Entries that show only a call come without a potency. The source made the active and inactive calls. Unless noted, calls come from the whole dose curve; as a rule, active = well fitted curve in the direction sought with a large enough effect in the repeat runs; inconclusive = weak or mixed curves; inactive = no such curve, though single readings can be large; an effect the other way counts as inactive or inconclusive.
Experiments:
[1] = qHTS assay to identify small molecule antagonists of the thyroid receptor (TR) signaling pathway - cell viability counter screen (AID 743064); note: nearly all actives have a fitted effect of over 50% in size; note: potency is the fitted concentration of half-maximal effect
Outline: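 GH3.TRE-Luc rat pituitary cells carrying a TRE-luciferase reporter were treated with compound plus 1 nM T3 (final) for 23.5 h at 37 °C. Viability was then read in the same wells by CellTiter-Fluor fluorescence after a further 30 min.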

[2] = qHTS assay to identify small molecule antagonists of the thyroid receptor (TR) signaling pathway (AID 743065); note: nearly all actives have a fitted effect of over 55% in size; note: potency is the fitted concentration of half-maximal effect
Outline: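 GH3.TRE-Luc rat pituitary cells carrying two TR response elements driving luciferase were plated for 4 h, given compound plus 1 nM T3 (final), and incubated 23.5 h at 37 C. ONE-Glo luminescence measured reporter inhibition; CellTiter-Fluor fluorescence tracked cytotoxicity.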

[3] = test system: thyroid hormone receptor (rat, GH3 cells); assay: qHTS assay to identify small molecule agonists of the thyroid receptor (TR) signaling pathway (AID 743066; calls by dose curve)
[4] = molecular target: Estrogen receptor (Homo sapiens) (UniProt P03372); assay: qHTS assay to identify small molecule antagonists of the estrogen receptor alpha (ER-alpha) signaling pathway (AID 743069; active = well fitted curve in the direction sought with a large enough effect in the signal ratio in the repeat runs, not every such curve was filed as active; the % refers to the signal ratio)
Outline: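 HEK293 cells stably carrying an ER-alpha-UAS-bla beta-lactamase reporter were pre-cultured overnight in 2% charcoal-stripped FBS medium. Test compounds in DMSO were added together with 17beta-estradiol for 18 hr at 37C. Read-out was fluorescence after 2 hr with LiveBLAzer B/G FRET substrate at room temperature.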

[5] = qHTS assay to identify small molecule antagonists of the estrogen receptor alpha (ER-alpha) signaling pathway - cell viability counter screen (AID 743074; calls by dose curve; note: nearly all actives have a fitted effect of over 45% in size)
[6] = molecular target: Estrogen receptor (Homo sapiens) (UniProt P03372); assay: qHTS assay to identify small molecule agonists of the estrogen receptor alpha (ER-alpha) signaling pathway using the BG1 cell line (AID 743079); note: nearly all actives have a fitted effect of over 20% in size; note: potency is the fitted concentration of half-maximal effect
[7] = qHTS assay to identify small molecule antagonists of the estrogen receptor alpha (ER-alpha) signaling pathway using the BG1 cell line (AID 743080; calls by dose curve;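 note: BG1 cells stimulated with 17beta-estradiol alongside compound; series mostly up to about 70 µM; nearly all actives have a fitted effect of over 25% in size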)
Outline: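 Luciferase inhibition measured with ONE-Glo after 30 min at RT in BG1Luc4E2 cells given test compounds and 17beta-estradiol for 21.5 h at 37 C; CellTiter-Fluor viability read in the same wells beforehand.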

[8] = qHTS assay to identify small molecule antagonists of the estrogen receptor alpha (ER-alpha) signaling pathway using the BG1 cell line - cell viability counter screen (AID 743081);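 note: compound given together with 17beta-estradiol as the ER stimulus; series mostly up to about 70 µM; nearly all actives have a fitted effect of over 45% in size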
[9] = molecular target: Aromatase (Homo sapiens) (UniProt P11511); assay: qHTS assay to identify aromatase inhibitors (AID 743083); note: series mostly up to about 70 µM; nearly all actives have a fitted effect of over 55% in size
[10] = qHTS assay to identify aromatase inhibitors - cell viability counter screen (AID 743084);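 note: cells stimulated with testosterone during compound exposure; nearly all actives have a fitted effect of over 55% in size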
[11] = molecular target: Aryl hydrocarbon receptor (Homo sapiens) (UniProt P35869); assay: qHTS assay to identify small molecule that activate the aryl hydrocarbon receptor (AhR) signaling pathway (AID 743085); note: nearly all actives have a fitted effect of over 15% in size; note: potency is the fitted concentration of half-maximal effect;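 for activation: HG2L7.5c1 human HepG2 liver cells with stably integrated DRE-driven firefly reporter; series mostly up to about 70 µM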
Outline: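 HepG2 cells (HG2L7.5c1) stably carrying a firefly luciferase reporter driven by 20 dioxin responsive elements were exposed to compound for 24 h at 37C after a 5 h settling period; luminescence rise (ONE-Glo) indicated activation.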

[12] = qHTS assay to identify small molecule that activate the aryl hydrocarbon receptor (AhR) signaling pathway - cell viability counter screen (AID 743086);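 note: HepG2 liver cells carrying the AhR DRE luciferase reporter; series mostly up to about 70 µM; nearly all actives have a fitted effect of over 45% in size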
Outline: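 HepG2-AhR-luc (HG2L7.5c1) cells, 4000/well, were preincubated 5 h at 37C, exposed to compound in qHTS format for 24 hr at 37C, then given CellTiter-Fluor for 30 min; viability was read as fluorescence in the reporter wells.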

[13] = molecular target: Peroxisome proliferator-activated receptor gamma (Homo sapiens) (UniProt P37231); assay: qHTS assay to identify small molecule agonists of the peroxisome proliferator-activated receptor gamma (PPARg) signaling pathway (AID 743094; active = well fitted activation curve with a large enough effect in the signal ratio in the repeat runs, not every such curve was filed as active; the % refers to the signal ratio)
Outline: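 Compounds dissolved in DMSO were added to PPARg UAS-bla HEK293H cells for 17 h at 37C, and reporter expression was quantified by fluorescence intensity after 1 h with LiveBLAzer B/G FRET substrate.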

[14] = molecular target: Peroxisome proliferator-activated receptor gamma (Homo sapiens) (UniProt P37231); assay: qHTS assay to identify small molecule antagonists of the peroxisome proliferator-activated receptor gamma (PPARg) signaling pathway (AID 743191; calls by dose curve; note: series mostly up to about 63 µM; nearly all actives have a fitted effect of over 30% in size)
Outline: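 GeneBLAzer PPARg UAS-bla HEK293H cells carrying a UAS-driven beta-lactamase reporter were plated at 3000 cells/well, preincubated 5 h at 37C, then given compound for 17 h at 37C; LiveBLAzer B/G FRET substrate was read after 1 h at room temperature.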

[15] = qHTS assay to identify small molecule antagonists of the peroxisome proliferator-activated receptor gamma (PPARg) signaling pathway - cell viability counter screen (AID 743194); note: nearly all actives have a fitted effect of over 55% in size
Outline: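 PPARg-UAS-bla HEK293H cells were plated, rested 5 h at 37 C, then treated with compounds plus rosiglitazone (50 nM final) for 17 h at 37 C; viability was then read by CellTiter-Glo luminescence after 30 min at room temperature.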

[16] = qHTS assay for small molecule activators of the heat shock response signaling pathway - cell viability counter screen (AID 743209); note: nearly all actives have a fitted effect of over 50% in size
Outline: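 Readout: CellTiter-Glo luminescence, 30 min at room temperature. System: HSE-bla HeLa cells, 1500/well, plated overnight. Treatment: compounds in DMSO, 5 h at 37 C.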

[17] = qHTS assay for small molecule activators of the heat shock response signaling pathway (AID 743210; active = well fitted activation curve with a large enough effect in the signal ratio in the repeat runs, with a control signal flat, not every such curve was filed as active; the % refers to the signal ratio; note: series mostly up to about 63 µM)
Outline: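 HSE-bla HeLa cells (beta-lactamase reporter under heat shock response elements) were exposed to compounds for 5 h at 37 C, then loaded with LiveBLAzer B/G FRET substrate for 2.5 h at room temperature before fluorescence reading.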

[18] = molecular target: Estrogen receptor (Homo sapiens) (UniProt P03372); assay: qHTS assay to identify small molecule agonists of the estrogen receptor alpha (ER-alpha) signaling pathway (AID 743075; calls by dose curve)
[19] = qHTS assay for small molecule agonists of the antioxidant response element (ARE) signaling pathway (AID 743202; active = well fitted activation curve with a large enough effect in the signal ratio in the repeat runs, not every such curve was filed as active; the % refers to the signal ratio)
Outline: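 Read-out: LiveBLAzer B/G FRET substrate fluorescence after 2 h at room temperature, following 16 h compound treatment at 37 C of HepG2 cells carrying an ARE-driven beta-lactamase reporter.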

[20] = qHTS assay for small molecule agonists of the antioxidant response element (ARE) signaling pathway - cell viability counter screen (AID 743203; calls by dose curve; note: nearly all actives have a fitted effect of over 55% in size)
Outline: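 Following 16 hrs of compound treatment at 37C, HepG2 cells with an ARE-controlled beta-lactamase gene were lysed with CellTiter-Glo. Luminescence was read after 30 min at room temperature.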

Peroxisome proliferator-activated receptor gamma (Homo sapiens), sequence (P37231 whole entry, looked up): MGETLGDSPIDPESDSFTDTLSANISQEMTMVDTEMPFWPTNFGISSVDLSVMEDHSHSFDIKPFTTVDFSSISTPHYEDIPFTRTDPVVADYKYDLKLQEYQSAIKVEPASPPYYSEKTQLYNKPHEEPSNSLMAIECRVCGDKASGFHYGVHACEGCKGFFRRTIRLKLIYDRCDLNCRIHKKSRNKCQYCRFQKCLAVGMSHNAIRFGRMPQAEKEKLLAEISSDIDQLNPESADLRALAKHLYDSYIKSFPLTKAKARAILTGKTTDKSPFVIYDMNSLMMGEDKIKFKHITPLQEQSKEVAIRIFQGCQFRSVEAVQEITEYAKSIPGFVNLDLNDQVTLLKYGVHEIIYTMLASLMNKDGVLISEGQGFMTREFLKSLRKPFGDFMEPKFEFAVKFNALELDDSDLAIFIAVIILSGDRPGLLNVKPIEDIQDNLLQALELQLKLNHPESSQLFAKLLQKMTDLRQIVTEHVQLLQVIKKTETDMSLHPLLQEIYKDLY
Aromatase (Homo sapiens), sequence (P11511 whole entry, looked up): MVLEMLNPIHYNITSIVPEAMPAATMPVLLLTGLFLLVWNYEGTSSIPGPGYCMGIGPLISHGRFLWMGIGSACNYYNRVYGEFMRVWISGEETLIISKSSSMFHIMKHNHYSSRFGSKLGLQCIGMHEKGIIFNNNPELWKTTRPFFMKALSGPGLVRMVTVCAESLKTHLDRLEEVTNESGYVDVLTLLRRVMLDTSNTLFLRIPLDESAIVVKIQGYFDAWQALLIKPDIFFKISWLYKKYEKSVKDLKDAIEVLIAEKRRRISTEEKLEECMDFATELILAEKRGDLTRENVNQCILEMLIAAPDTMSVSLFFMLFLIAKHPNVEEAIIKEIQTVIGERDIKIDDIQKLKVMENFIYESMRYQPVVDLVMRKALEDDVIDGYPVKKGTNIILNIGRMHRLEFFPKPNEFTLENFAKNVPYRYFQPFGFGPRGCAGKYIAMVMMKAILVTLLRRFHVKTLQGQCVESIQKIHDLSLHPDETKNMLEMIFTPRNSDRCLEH
Aryl hydrocarbon receptor (Homo sapiens), sequence (P35869 whole entry, looked up): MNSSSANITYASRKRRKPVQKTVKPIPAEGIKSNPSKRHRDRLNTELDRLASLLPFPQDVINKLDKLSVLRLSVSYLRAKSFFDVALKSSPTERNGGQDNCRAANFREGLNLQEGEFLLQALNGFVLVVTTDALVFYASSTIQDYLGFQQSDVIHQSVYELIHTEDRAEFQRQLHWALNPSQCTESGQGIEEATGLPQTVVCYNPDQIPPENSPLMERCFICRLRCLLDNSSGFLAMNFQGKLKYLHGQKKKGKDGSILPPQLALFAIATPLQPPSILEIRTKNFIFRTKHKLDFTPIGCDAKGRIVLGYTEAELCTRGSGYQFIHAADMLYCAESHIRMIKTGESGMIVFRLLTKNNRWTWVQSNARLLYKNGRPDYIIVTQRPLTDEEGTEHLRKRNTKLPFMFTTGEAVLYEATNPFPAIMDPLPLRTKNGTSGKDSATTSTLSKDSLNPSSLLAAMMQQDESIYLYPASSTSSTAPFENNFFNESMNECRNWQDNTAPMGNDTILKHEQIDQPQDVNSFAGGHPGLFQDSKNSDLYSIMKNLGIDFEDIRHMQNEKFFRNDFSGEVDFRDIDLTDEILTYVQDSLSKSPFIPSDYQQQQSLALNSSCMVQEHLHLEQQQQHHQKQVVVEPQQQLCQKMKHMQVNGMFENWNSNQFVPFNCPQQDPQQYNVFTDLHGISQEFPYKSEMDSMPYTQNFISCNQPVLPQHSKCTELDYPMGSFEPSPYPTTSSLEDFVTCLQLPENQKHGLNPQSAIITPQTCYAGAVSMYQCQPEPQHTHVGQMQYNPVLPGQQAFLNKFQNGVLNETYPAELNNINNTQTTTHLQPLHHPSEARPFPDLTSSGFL
Estrogen receptor (Homo sapiens), sequence (P03372 whole entry, looked up): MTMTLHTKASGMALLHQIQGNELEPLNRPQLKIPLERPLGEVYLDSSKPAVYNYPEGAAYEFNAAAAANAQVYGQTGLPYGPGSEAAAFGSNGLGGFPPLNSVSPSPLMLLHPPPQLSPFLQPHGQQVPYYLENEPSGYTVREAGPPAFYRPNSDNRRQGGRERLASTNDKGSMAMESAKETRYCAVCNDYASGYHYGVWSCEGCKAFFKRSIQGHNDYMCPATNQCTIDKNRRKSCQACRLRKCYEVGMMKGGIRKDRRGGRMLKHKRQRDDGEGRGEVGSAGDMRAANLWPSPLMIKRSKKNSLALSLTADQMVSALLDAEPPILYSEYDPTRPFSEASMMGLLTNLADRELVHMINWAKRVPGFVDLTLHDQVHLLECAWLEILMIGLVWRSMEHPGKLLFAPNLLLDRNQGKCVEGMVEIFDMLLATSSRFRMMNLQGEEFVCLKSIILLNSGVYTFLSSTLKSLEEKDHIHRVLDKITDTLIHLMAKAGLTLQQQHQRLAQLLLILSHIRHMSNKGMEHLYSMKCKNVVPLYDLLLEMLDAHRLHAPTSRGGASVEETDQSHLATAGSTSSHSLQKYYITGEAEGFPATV

Row | Structure (SMILES) | Potency [1] | Potency [2] | outcome [3] | Potency [4] | Potency [5] | Potency [6] | Potency [7] | outcome [8] | outcome [9] | Potency [10] | Potency [11] | Potency [12] | Potency [13] | Potency [14] | outcome [15] | outcome [16] | outcome [17] | Potency [18] | Potency [19] | outcome [20]
1 | CC/C=C\CCOC(C)OCC (stereo not drawn) | inactive | inactive | inactive | inactive | inactive | inactive | inactive | inactive | inactive | inactive | inactive | inactive | inactive | inactive | inactive | inactive | inactive | – | – | –
2 | COc1cc(-c2ccc(=O)[nH]n2)ccc1OC(F)F | inactive | inactive | inactive | – | inactive | – | inactive | inactive | inactive | inactive | – | inactive | inactive | – | inactive | inactive | inactive | inactive | inactive | inactive
3 | CCCCCCCCCCCCSC | inactive | inactive | inactive | – | inactive | – | – | inactive | inactive | inactive | inactive | inactive | inactive | inactive | inactive | inactive | inactive | – | – | inactive
4 | Cc1ccc(C(=O)Nc2ccc(S(=O)(=O)O)c3cc(S(=O)(=O)O)cc(S(=O)(=O)O)c23)cc1NC(=O)c1cccc(NC(=O)Nc2cccc(C(=O)Nc3cc(C(=O)Nc4ccc(S(=O)(=O)O)c5cc(S(=O)(=O)O)cc(S(=O)(=O)O)c45)ccc3C)c2)c1 | inactive | inactive | inactive | inactive | – | inactive | – | inactive | inactive | inactive | – | inactive | – | inactive | – | inactive | inactive | inactive | inactive | inactive
5 | CC(=O)c1ccc2ccccc2c1 | inactive | inactive | inactive | – | inactive | inactive | inactive | inactive | inactive | inactive | – | inactive | inactive | inactive | inactive | inactive | inactive | inactive | – | inactive
6 | CCOC(=O)OC(C)OC1=C(C(=O)Nc2ccccn2)N(C)S(=O)(=O)c2ccccc21 (stereo not drawn) | inactive | inactive | inactive | inactive | – | – | inactive | inactive | inactive | inactive | – | inactive | inactive | inactive | inactive | – | inactive | inactive | inactive | inactive
7 | Nc1ccn([C@@H]2O[C@H](CO)[C@@H](O)[C@@H]2O)c(=O)n1 | 217 nM (active) | 77 nM (active) | inactive | – | inactive | 24.3 µM (active) | inactive | inactive | inactive | inactive | inactive | inactive | – | inactive | inactive | inactive | inactive | inactive | inactive | inactive
8 | CNC(=O)Nc1ccc(Cl)c(Cl)c1 | inactive | 30600 nM (active) | inactive | inactive | inactive | inactive | – | inactive | inactive | inactive | 54.5 µM (active) | inactive | inactive | – | inactive | inactive | inactive | – | inactive | inactive
9 | Nc1ccn([C@@H]2O[C@H](CO)[C@@H](O)C2O)c(=O)n1 (stereo partly drawn) | 531 nM (active) and 486 nM (active) | 376 nM (active) and 193 nM (active) | inactive | – | inactive | inactive | – | inactive | inactive | inactive | inactive | inactive | inactive | – | inactive | inactive | inactive | inactive | – | inactive
10 | CCOc1ccc2nc(S(N)(=O)=O)sc2c1 | inactive | inactive | inactive | inactive | inactive | – | – | inactive | inactive | inactive | – | inactive | inactive | – | inactive | inactive | inactive | inactive | – | inactive
11 | Cc1ccccc1N=C(N)N=C(N)N | inactive | inactive | inactive | – | inactive | – | – | inactive | inactive | inactive | inactive | inactive | inactive | – | inactive | inactive | inactive | – | inactive | inactive
12 | CCOC(=O)c1ccccc1 | inactive | inactive | inactive | inactive | inactive | – | – | inactive | inactive | inactive | – | – | – | inactive | inactive | inactive | inactive | inactive | inactive | inactive
13 | CNCCO | inactive | inactive | inactive | – | inactive | – | – | inactive | inactive | inactive | inactive | inactive | inactive | inactive | inactive | inactive | inactive | – | – | inactive
14 | CC1CCC(CO)CC1 (stereo not drawn) | inactive | inactive | inactive | – | inactive | inactive | – | inactive | inactive | inactive | inactive | inactive | – | – | inactive | inactive | inactive | inactive | inactive | inactive
15 | CCCc1ncc(C[n+]2ccccc2C)c(N)n1 | inactive | inactive | inactive | – | inactive | – | – | inactive | inactive | inactive | inactive | inactive | inactive | inactive | inactive | inactive | inactive | – | inactive | inactive
16 | Cc1ncc([C@@H](CCCCCCc2ccc3c(n2)NCCC3)CC(=O)O)cn1 | inactive | inactive | inactive | – | inactive | inactive | inactive | inactive | inactive | – | inactive | – | inactive | – | – | inactive | inactive | inactive | – | inactive
